Our source for the activation values is PubChem BioAssay AID504326 (The Scripps Research Institute Molecular Screening Center, 2011).

Among all 340,000 compounds or so, about 990 (0.29%) were called active. This is one part of a sample in which actives are shown more often than they occur. Unmarked numbers belong to inactive results. Cut-off read from the data, not from the text of the source: active = activation above about 18%; inactive = the rest.

Sequence of Mu-type opioid receptor (Homo sapiens) + Delta-type opioid receptor (Homo sapiens) (P35372 whole entry, looked up): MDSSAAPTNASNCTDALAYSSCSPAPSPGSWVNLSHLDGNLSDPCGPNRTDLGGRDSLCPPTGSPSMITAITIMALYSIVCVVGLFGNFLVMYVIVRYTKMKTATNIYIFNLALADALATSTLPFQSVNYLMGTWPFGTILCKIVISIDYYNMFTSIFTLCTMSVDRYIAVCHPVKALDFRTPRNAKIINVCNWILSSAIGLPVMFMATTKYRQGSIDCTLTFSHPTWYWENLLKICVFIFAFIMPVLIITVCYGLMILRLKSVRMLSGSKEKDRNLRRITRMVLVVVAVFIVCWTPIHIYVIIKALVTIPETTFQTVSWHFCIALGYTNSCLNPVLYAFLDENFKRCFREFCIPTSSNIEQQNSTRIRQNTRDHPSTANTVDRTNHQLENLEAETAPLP
Sequence of Mu-type opioid receptor (Homo sapiens) + Delta-type opioid receptor (Homo sapiens) (P41143 whole entry, looked up): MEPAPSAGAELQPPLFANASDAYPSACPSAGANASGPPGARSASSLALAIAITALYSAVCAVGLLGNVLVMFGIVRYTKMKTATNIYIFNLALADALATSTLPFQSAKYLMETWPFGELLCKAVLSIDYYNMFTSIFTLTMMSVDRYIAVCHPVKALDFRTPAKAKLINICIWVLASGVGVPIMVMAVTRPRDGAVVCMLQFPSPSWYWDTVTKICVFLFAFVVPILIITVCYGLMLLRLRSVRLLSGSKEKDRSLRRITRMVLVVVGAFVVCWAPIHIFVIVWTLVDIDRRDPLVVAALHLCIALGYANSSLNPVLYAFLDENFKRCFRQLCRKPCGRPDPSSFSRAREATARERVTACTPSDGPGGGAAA

This assay addresses Mu-type opioid receptor (Homo sapiens) + Delta-type opioid receptor (Homo sapiens) (UniProt P35372+P41143). The assay can be described thus: inducers of mu-delta opioid receptor heterodimers – cell-based, luminescence, primary screen (AID 504326).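 Note: 0% = vehicle-treated cells and 100% = reference agonist.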 The settings on record: cells, OPRM1-OPRD1 heterodimerization, at 9.3 µM, hits give high values.
On to `CCc1nc2ccccc2c(C(=O)OC2CCCCC2=O)c1C` (stereo not given), for which the activation is -2.96%.
For the compound `CN(C(=O)c1ccc(NC(=O)Cc2cccc(NC(=O)C3CCN(C(=O)c4ccccc4)CC3)c2)cc1)C1CC1`, the activation is -0.88%.
Regarding `Cc1c(C(=O)c2cccc([N+](=O)[O-])c2)c2ccccn2c1CCC#N`, the activation was -2.59%.
With `O=C(Nc1ccc(OC(F)(F)F)cc1)c1ccc2c(c1)no[n+]2[O-]`, the activation was 22% (active).
`O=C(N[C@@H](Cc1ccccc1)C(=O)OCc1ccccc1)c1nc[nH]c1C(=O)NC1CCNCC1`: the activation is -2.25%.
Under `Cc1ccc(NC(=O)COc2ccc(/C=C3/NC(=O)NC3=O)cc2)cc1` stands 2.37%; under `CC1=NNC(=O)C1CCC(=O)N/N=C\c1ccc(Cl)c(Cl)c1` (stereo not given), -0.87%; under `COc1ccc(-n2nnnc2CNC(=O)c2ccc3ccccc3c2)cc1`, -0.36%.
Consider `O=C(C1CC1)N1N=C2CCCCC2C1(O)C(F)(F)F` (stereo not given), for which the activation is -1.35%.
Turning to `NS(=O)(=O)c1ccc(CCNc2nc(C(F)(F)F)nc3ccccc23)cc1`, the activation was -1.85%.
Regarding `Cc1ccc(N2C(=O)N3[C@@H]4c5ccccc5OC[C@@H]4[C@@H](c4ccccc4)[C@@]3(C)C2=O)cc1`, the activation was -1.07%.
Under `Cc1ccc(OCC(=O)Nc2ccc(NC(=O)c3cccs3)cc2)c(C)c1` stands 19.7% (active); under `Cc1ccc2nc(-c3ccncc3)cc(C(=O)Nc3ccc(OC(F)F)cc3)c2c1`, 8.59%.
Under `Cn1cccc1/C=N/NC(=O)c1ccc(OC(F)(F)C(F)F)cc1` stands -1.62%; under `CCc1ccc(NC(=O)COC(=O)c2cccs2)cc1`, 0.52%.
As to `CCn1c(SCC(=O)Nc2ccc(C)cc2)nc2nc3c(cc2c1=O)CCCC3`, the activation is -0.65%.
`C[C@H]1CC[C@]2(O[C@@H](CCO)C[C@@H](O)[C@@H]2O)O1`: the activation is 3.63%.
In the case of `CC(=O)N1CCN(C(=O)C2(NC(=O)Nc3ccc(C)cc3)CCCCC2)CC1`, the activation was -2.72%.
In the case of `Cc1ccc(S(=O)(=O)NC(C(=O)N2CCOCCOCCOCCOCC2)c2ccccc2)cc1` (stereo not given), the activation is -1.61%.
Take `Cc1ccc(C)c(S(=O)(=O)Nc2cccc(-n3cnnn3)c2)c1`: the activation is -2.5%.
For `COCCN(CCOC)S(=O)(=O)c1ccc(/C(O)=C(\C#N)c2nc3ccccc3[nH]2)cc1`, the activation is -0.63%.
For the compound `Cc1ccc(OCCCC(=O)Nc2ccc(S(=O)(=O)Nc3cc(C)nc(C)n3)cc2)cc1`, the activation is 0.21%.
As to `N#C/C(=C(/O)COc1cccc2ccccc12)c1nc2ccccc2[nH]1`, the activation is 20.5% (active).
As to `CCOc1ccc(Br)cc1S(=O)(=O)Nc1ccc(C(=O)OC(C)C(=O)N(C)c2ccccc2)cc1` (stereo not given), the activation was 2.35%.
Consider `CC(C)(C)OC(=O)N1CCC(NC(=O)c2[nH]cnc2C(=O)N[C@@H](Cc2ccccc2)C(=O)OCc2ccccc2)CC1`, for which the activation was 21.9% (active).
On to `CN(C)CCNC(=O)Cc1ccc([N+](=O)[O-])cc1`, for which the activation was -3.71%.
Consider `COc1ccc(C(CNC(=O)c2ccc(S(=O)(=O)Nc3ccccc3F)cc2)N(C)C)cc1` (stereo not given), for which the activation is -3.41%.
In the case of `COc1ccc(NC(=O)CN(C)C(=O)c2ccc(COc3ccccc3)o2)cc1`, the activation is -1.92%.
Turning to `Cc1ccc(CNC(=O)CC(NC(=O)c2ccccc2)c2ccccc2)cc1` (stereo not given), the activation was 22.7% (active).
For `CCCCNC(=O)CSc1nc2n[nH]c(C)c2c(=N)n1-c1cccc(Cl)c1C`, the activation is 0.12%.
For `COc1ccc(C2Nc3ccccc3C(=O)N2c2ccc(F)cc2)cc1Cn1nnc2ccccc21` (stereo not given), the activation is 29.4% (active).
Under `O=[N+]([O-])c1ccc(N2CCSCC2)cc1O` stands 0.34%; under `Cc1ccc(S(=O)(=O)N(Cc2cccc([N+](=O)[O-])c2)C(=O)N2CCN(C)CC2)cc1`, 2.18%.
As to `CCN(CC)C(=O)CC1(c2ccccc2OC)CCOC(C(C)C)C1` (stereo not given), the activation is -2.63%.
For the compound `COC(=O)Cn1nc(-c2ccccc2)c2cc(Cl)ccc21`, the activation is -1.42%.
In the case of `CS(=O)(=O)N(C(=O)NC(=O)NC1CCS(=O)(=O)C1)C1CCCCC1` (stereo not given), the activation was 1.27%.
Regarding `CCCOc1ccc(C(=O)C(CCC(CNCC)C(=O)c2ccc(OCCC)cc2)CNCC)cc1` (stereo not given), the activation is 11.1%.
Turning to `Clc1ccc(COn2c(-c3ccc(Cl)cc3Cl)nc3ncccc32)cc1`, the activation is 55.9% (active).
Take `CN1CCN(c2ccc([N+](=O)[O-])c(Sc3nc4ccccc4[nH]3)c2)CC1`: the activation is 55.9% (active).
For the compound `CCN1CCC2(CC1)N=C(c1ccc(F)cc1)C(=S)N2C(=O)c1ccc(C)cc1`, the activation is 13.8%.
With `COCCCNc1nc2c(-c3cccc(C(F)(F)F)c3)nnn2c2ccccc12`, the activation was -0.55%.
`COC(=O)C1=C(C)N(C)C(=S)NC1c1cc(OC)ccc1OC` (stereo not given): the activation was 1.16%.
To `CC(=O)CSc1nc(CCc2ccccc2)c(C#N)c(=O)[nH]1` belongs -2.33%; to `Cc1c(NC(=O)C(C)OC(=O)c2c3c(nc4ccccc24)CCC(C)C3)c(=O)n(-c2ccccc2)n1C` (stereo not given), -2.46%.
In the case of `COc1ccc(CCNC(=O)CN(c2ccccc2)S(C)(=O)=O)cc1OC`, the activation was 0.27%.
As to `CC1CCCN(CCOCCOc2ccccc2-c2ccccc2)C1` (stereo not given), the activation is 18.4% (active).
In the case of `CCC(C)(C)C1CCC(=NNC(=O)c2ccc(Br)o2)CC1` (stereo not given), the activation is -0.98%.
To `C=C(C)COc1ccc(-c2ncncc2-c2ccc(OC)cc2)c(O)c1` belongs 0.28%; to `CSc1n[nH]c(=S)n1N`, -1.24%; to `C=CCN(C(=O)c1cc(C)cc(C)c1)C1(C(=O)Nc2ccccc2)CCN(C(C)C)CC1`, 0.59%.
For `COc1ccc(C(=O)Nc2cc(C)ccc2NC(=O)COc2ccccc2)cc1`, the activation was 0.51%.
With `O=C(NCc1cn2ccsc2n1)Nc1ccc(Cl)cc1`, the activation is 30.4% (active).
For `C#CC(CCN1CCCCC1)(OC)c1ccccc1` (stereo not given), the activation is -1.1%.
As to `c1ccc(-c2ccccc2OCCN2CCCCC2)cc1`, the activation was -3.6%.
Turning to `O=C(CSc1nc2ccccc2[nH]1)N/N=C/C=C\c1ccccc1[N+](=O)[O-]`, the activation is -1.78%.
